Screening data: PubChem BioAssay, Broad Institute
aSyn 5UTR act = Activators working through SNCA 5'UTR binding (MLPCN); AID 1814; activity score, % (tested at 7.5 µM), hits read low; alpha-synuclein 5'UTR reporter, activators screen; 300,000 compounds, 7.1% hits; in the data active = activity score below about -60%
Of the large screens only hits and unclear results are named; the others gave an inactive call. Only a sample is shown.

O=C(CC(SCCO)c1ccc2c(c1)OCO2)c1ccco1 (configuration not stated)	aSyn 5UTR act -98
Cc1cc(NC(=O)c2noc3c2CCCCC3)nn1Cc1ccc(Cl)cc1	aSyn 5UTR act -71
Cc1ccc(N=Nc2c(O)n(CN3CCOCC3)c3ccccc23)cc1	aSyn 5UTR act -115.5
CCC(=O)Nc1cc(NC(=O)CSc2ncc(-c3ccc(F)cc3)n2Cc2ccco2)ccc1C	aSyn 5UTR act -226
CCOc1ccc(C(=O)N/N=C/c2ccccc2[N+](=O)[O-])cc1	aSyn 5UTR act -126
CC(=O)c1c(C)[nH]c(C(=O)N2CCN(c3cc(Cl)ccc3C)CC2)c1C	none
CC(/C=N/NC(=O)c1cccc(F)c1)=C\c1ccccc1	aSyn 5UTR act -254
CCC(=O)Nc1ccc(NC(=O)c2ccco2)c(OC)c1	aSyn 5UTR act -142
Oc1ccc2ccccc2c1/C=N/Nc1nnc(-c2ncc[nH]2)c2ccccc12	none
O=C(CC1CCCCC1)NCc1ccc(Cl)cc1	aSyn 5UTR act -69
C#CCOCCOCCOCCNc1nc(N2CCN(C(=O)CCCCCCCCCCNC(=O)Cn3cc(C[C@@H](C)O)nn3)CC2)nc(N2CCN(C(=O)CCCCCCCCCCNC(=O)[C@H](CCCN=C(N)N)n3cc(C[C@@H](C)CC)nn3)CC2)n1	aSyn 5UTR act -85.4
CN(C)c1ccc(-c2nnc(SCC3CCCO3)n2C)cc1 (configuration not stated)	aSyn 5UTR act -89
COCCSc1nnc(NC(=O)C2CCCCC2)s1	aSyn 5UTR act -63
Cc1c(C(=O)Nc2ccccn2)sc2nc3n(c(=O)c12)CCC3	aSyn 5UTR act -86
COc1cc(OC)cc(-c2nc(-c3ccc(Br)cc3)no2)c1	aSyn 5UTR act -164
Cc1ncoc1C(=O)Nc1ccc2c(c1)OCCO2	aSyn 5UTR act -63.4
COC(=O)c1c(-c2ccncc2)csc1NC(=O)c1ccoc1C	aSyn 5UTR act -120
O=C(Nc1nc2ccccc2s1)c1ccc(N2CCCCC2)c([N+](=O)[O-])c1	aSyn 5UTR act -67
COc1ccc2cc(C(=O)N3CCC(Cc4ccccc4)CC3)[nH]c2c1	aSyn 5UTR act -77
O=C(/C(=C\c1ccccc1)c1nc2ccccc2[nH]1)c1ccc(Cl)cc1	aSyn 5UTR act -228
O=C(O)c1ccccc1C(=O)NNc1cccc(Cl)n1	aSyn 5UTR act -108
Cc1cccc(C(=O)NC2CCCCCCC2)c1	aSyn 5UTR act -213.7
COc1cc(C=O)ccc1OCc1ccc(Cl)nc1	aSyn 5UTR act -106
CCC1CCCCN1C(=O)CSc1nnc(-c2ccc(Cl)s2)o1 (configuration not stated)	aSyn 5UTR act -62
COc1cccc(CN(C)C(=O)c2ccc(COc3ccc(Cl)cc3)cc2)c1OC	aSyn 5UTR act -101.2
CCCC(=O)Nc1nc(-c2ccc(OC)cc2)cs1	aSyn 5UTR act -123.2
O=C(/C=C/c1ccc(O)c(O)c1)OCCc1ccccc1	aSyn 5UTR act -131
COc1cccc(C(=O)/C=C/Nc2cccc(O)c2)c1	aSyn 5UTR act -86.7
Cc1nn(-c2nc3ccccc3s2)c(N)c1Sc1ccc(F)cc1	aSyn 5UTR act -212
Cc1ccc2nc(N(CCCN(C)C)C(=O)c3ccc(S(=O)(=O)N4CCc5ccccc5C4)cc3)sc2c1	none
Cc1nc(NC(=O)c2ccc(Br)o2)ccc1Br	aSyn 5UTR act -151
COc1c(Cl)cc(C(=O)NN)cc1Cl	none
Cc1ccc(Nc2n[nH]c(C)c2[N+](=O)[O-])cc1C	aSyn 5UTR act -164
N/C(=N\OC(=O)COc1ccccc1)c1ccc(Cl)cc1	aSyn 5UTR act -67
c1ccc(-n2ncc3c(NCCN4CCCCC4)ncnc32)cc1	aSyn 5UTR act -133
COc1cc(SC)ccc1C(=O)Nc1ccon1	aSyn 5UTR act -108.9
c1ccc(CCc2nc3ccccc3[nH]2)cc1	aSyn 5UTR act -120
COc1ccc(-c2c(-c3cc(OC)c(OC)c(OC)c3)noc2C)cn1	none
Cc1nc(N)nc(N)c1CCCc1ccc(Cl)c(Cl)c1	none
CC1(C)Cc2c(sc3ncnc(NNC(=S)NCc4ccccc4)c23)CO1	none
CCc1nnc(NC(=O)c2ccc(S(=O)(=O)N(C)Cc3ccccc3)cc2)o1	none
CC(C)CC(NC(=O)c1ccc(Cl)cc1)C(=O)OCC(=O)c1ccc2c(c1)NC(=O)CO2 (configuration not stated)	none
COc1cc(-c2noc(C)c2/C=C/c2cccc([N+](=O)[O-])c2)cc(OC)c1OC	none
O=C(Cc1noc2ccccc12)Nc1ccccn1	aSyn 5UTR act -89.1
CCC(=O)Oc1ccc(C(=O)Nc2ccc([N+](=O)[O-])cc2)cc1	aSyn 5UTR act -169.7
N/C(=N\OC(=O)c1ccc(Cl)c(Cl)c1)c1cccnc1	aSyn 5UTR act -138
CS(=O)(=O)c1ccc2nc(NC(=O)c3cccc([N+](=O)[O-])c3)sc2c1	aSyn 5UTR act -136
CCc1nc2ccc(C(=O)NCCc3ccc(OC)cc3)cc2nc1CC	aSyn 5UTR act -138.1
Cc1nc2ccccc2c(=O)n1NC(=O)/C=C/c1ccccc1Cl	aSyn 5UTR act -138
O=C(Nc1ccccc1N1CCCCC1)c1ccc(-c2ccc(Cl)cc2)o1	none
Cc1cccc(CC(=O)NCC2CCCCC2)c1	aSyn 5UTR act -71.3
Cc1ccc(NC(=O)CNC(=O)c2ccco2)cc1	aSyn 5UTR act -120
Cc1ccsc1/C=C1\CCC(C2CCCC2)C1=O (configuration not stated)	aSyn 5UTR act -163.5
O=C(CC(Nc1ccccc1Cl)C(=O)O)c1ccccc1 (configuration not stated)	aSyn 5UTR act -94
Cc1cc(C(=O)COC(=O)c2cc(Cl)ccc2N)c(C)n1Cc1ccco1	aSyn 5UTR act -157.0
Brc1ccc(NC2=Nc3ccccc3CC2)cc1	aSyn 5UTR act -172
N#CC1=C(N)Oc2cc(N)ccc2C1C1CCCCC1 (configuration not stated)	aSyn 5UTR act -89.3
Cc1ccn2cc(-c3ccc(Br)cc3)nc2c1	none
CCCNC(=O)c1cc(-c2ccco2)on1	aSyn 5UTR act -335
Cc1cccc(Nc2nc(-c3cccs3)cs2)n1	aSyn 5UTR act -91
Cc1n[nH]c(=S)n1/N=C/c1ccc(OCc2ccc(Cl)cc2)cc1	aSyn 5UTR act -99
Cc1cc(=O)[nH]c(N/N=C/c2ccc(-c3ccc(F)cc3)o2)n1	aSyn 5UTR act -70
CN1CCc2c(sc(/N=C/c3cc(Cl)ccc3O)c2C#N)C1	aSyn 5UTR act -157
Cc1ccc2nc(SCC(=O)N3CCOCC3)[nH]c2c1	aSyn 5UTR act -89
Nc1nc(CSc2ccccn2)nc(Nc2ccccc2)n1	aSyn 5UTR act -85
CSc1cccc(NC(=O)c2cccc3cccnc23)c1	aSyn 5UTR act -134
CC(=O)N/C(=N\c1nc(C)cc(C)n1)Nc1ccc2ccccc2c1	aSyn 5UTR act -166
O=[N+]([O-])c1ccc(/C=C/c2ccncc2)cc1	aSyn 5UTR act -71
c1ccc(SCc2nc3ccccc3s2)nc1	aSyn 5UTR act -113
c1ccc2c(NCCc3c[nH]c4ccccc34)c3ccccc3nc2c1	aSyn 5UTR act -549
C/C(=N/NC(=O)c1ccc(C)s1)c1cccc(NC(=O)COc2ccc(Cl)cc2Cl)c1	aSyn 5UTR act -126
CC(C)c1ccc(NC(=O)[C@H](Cc2c[nH]c3ccccc23)NC(=O)[C@@H]2Cc3ccccc3CN2)cc1	none
CCN(CC)c1ccc(C2=NNC(=O)CC2C)cc1[N+](=O)[O-] (configuration not stated)	none
